Six molecules from PubChem BioAssay (NCI) can be followed below.

The panel holds about 83,000 compounds, 20% with a hit somewhere; the sample as a whole holds those more often.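 The test compound was applied at a single concentration to cells in 96-well plates for 48 hours, and percent growth was recorded.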 A number with no mark means an inactive call. Activity calls are given as the source filed them. Rule for the calls: active = growth percent below 10; inactive = the rest.

Some test systems named below: DU-145 prostate; MALME-3M melanoma; MDA-MB-231 breast; RXF 393 renal; SF-268 CNS; SF-295 CNS; SF-539 CNS; UACC-257 melanoma; M14 melanoma; HCT-15 colon; HT29 colon; SNB-75 CNS; SNB-19 CNS; U251 CNS; PC-3 prostate; SK-MEL-5 melanoma; UACC-62 melanoma; LOX IMVI melanoma; SK-MEL-28 melanoma.
Common to all, as to experiment: NCI-60 one-dose screen, 48 h (100 = growth as untreated, 0 = no growth, -100 = all killed)
A further assay relates to K-562 leukemia. To be noted: 10 µM unless noted.

With `O=C(Nc1ccc(-c2ccc3c(c2)NC(=O)/C3=C\c2ccc[nH]2)cc1)Nc1cccc(Cl)c1`, the growth in the assay on DU-145 prostate (10 µM unless noted) is 24.6%; in the assay with K-562 leukemia, 7.56% (active); with MALME-3M melanoma (10 µM unless noted) it was 7.96% (active); in the assay on MDA-MB-231 breast (10 µM unless noted) it was -23.1% (active); in the assay with RXF 393 renal (10 µM unless noted), -53.6% (active); in the assay on SF-268 CNS (10 µM unless noted), 32%. Also, the growth with SF-295 CNS (10 µM unless noted) is -31% (active); in the assay with SF-539 CNS (10 µM unless noted), -79.8% (active); in the assay on UACC-257 melanoma (10 µM unless noted), 22.3%; in the assay on M14 melanoma (10 µM unless noted), 9.34% (active); with HCT-15 colon (10 µM unless noted) it was -32.5% (active); in the assay on HT29 colon (10 µM unless noted), -61.5% (active). Moreover, the growth with SNB-75 CNS (10 µM unless noted) was 16.6%; in the assay on SNB-19 CNS (10 µM unless noted) it was 19.8%; in the assay with U251 CNS (10 µM unless noted), -52.4% (active); with PC-3 prostate (10 µM unless noted) it was 13.5%; in the assay on SK-MEL-5 melanoma (10 µM unless noted) it was -45.7% (active); in the assay with UACC-62 melanoma (10 µM unless noted) it was -36.3% (active). In addition, the growth in the assay on LOX IMVI melanoma (10 µM unless noted) is -88.4% (active); in the assay on SK-MEL-28 melanoma (10 µM unless noted) it was -4.21% (active).

With `COc1ccc(C(=O)C[n+]2cccc3c4ccccc4ccc32)cc1`, the growth in the assay on DU-145 prostate (10 µM unless noted) was 56.3%; with K-562 leukemia, 16.4%; in the assay on MALME-3M melanoma (10 µM unless noted) it was 34.3%; with MDA-MB-231 breast (10 µM unless noted), 40.4%; in the assay with RXF 393 renal (10 µM unless noted) it was 55.8%; with SF-268 CNS (10 µM unless noted), 38%. Moreover, the growth with SF-295 CNS (10 µM unless noted) was 29.8%; in the assay with SF-539 CNS (10 µM unless noted), 53.1%; with UACC-257 melanoma (10 µM unless noted), 15.4%; in the assay with M14 melanoma (10 µM unless noted), 38.5%; in the assay on HCT-15 colon (10 µM unless noted), 87.5%; in the assay on HT29 colon (10 µM unless noted), 20.4%. Moreover, the growth in the assay on SNB-75 CNS (10 µM unless noted) was 82.1%; in the assay with SNB-19 CNS (10 µM unless noted), 31.4%; in the assay with U251 CNS (10 µM unless noted), 28.2%; in the assay on PC-3 prostate (10 µM unless noted), 27.5%; in the assay on SK-MEL-5 melanoma (10 µM unless noted), -31.4% (active); with UACC-62 melanoma (10 µM unless noted), 55.7%. Besides, the growth in the assay with LOX IMVI melanoma (10 µM unless noted) was 46.1%; in the assay with SK-MEL-28 melanoma (10 µM unless noted) it was 67%.

For the molecule `Cc1ccc(O)cc1Nc1nc(SCCN2CCOCC2)nc2c1cnn2CC(Cl)c1ccc(Br)cc1` (stereo not drawn), the growth with DU-145 prostate (10 µM unless noted) was 29.5%; in the assay on K-562 leukemia it was -38.6% (active); in the assay on MALME-3M melanoma (10 µM unless noted), 1.03% (active); with MDA-MB-231 breast (10 µM unless noted) it was -30.6% (active); with RXF 393 renal (10 µM unless noted) it was -24.3% (active); in the assay on SF-268 CNS (10 µM unless noted) it was 23.6%. In addition, the growth in the assay on SF-295 CNS (10 µM unless noted) was -2.67% (active); in the assay on SF-539 CNS (10 µM unless noted), 10.7%; in the assay with UACC-257 melanoma (10 µM unless noted), 18.1%; with M14 melanoma (10 µM unless noted), 9.14% (active); in the assay on HCT-15 colon (10 µM unless noted) it was 0.154% (active); with HT29 colon (10 µM unless noted), -30.2% (active). The growth was 4.06% (active) with SNB-75 CNS (10 µM unless noted); 20.6% with SNB-19 CNS (10 µM unless noted); 15.4% in the assay on U251 CNS (10 µM unless noted); 17% in the assay on PC-3 prostate (10 µM unless noted); -0.938% (active) in the assay on SK-MEL-5 melanoma (10 µM unless noted); 15.6% with UACC-62 melanoma (10 µM unless noted). The growth with LOX IMVI melanoma (10 µM unless noted) is -88.4% (active); in the assay on SK-MEL-28 melanoma (10 µM unless noted), 17.1%.

Take `COc1ccc(-c2cc(C(=O)N=Nc3c(O)[nH]c4ccc(Cl)cc34)c3ccccc3n2)cc1`: the growth with DU-145 prostate (10 µM unless noted) was 19%; in the assay on K-562 leukemia, 64.8%; with MALME-3M melanoma (10 µM unless noted) it was 90.1%; with MDA-MB-231 breast (10 µM unless noted) it was -44.2% (active); with RXF 393 renal (10 µM unless noted) it was 133%; in the assay with SF-268 CNS (10 µM unless noted) it was 68.8%. Further, the growth is 96.7% in the assay with SF-295 CNS (10 µM unless noted); 44.8% in the assay with SF-539 CNS (10 µM unless noted); 106% in the assay with UACC-257 melanoma (10 µM unless noted); 76.9% in the assay on M14 melanoma (10 µM unless noted); -42.2% (active) with HCT-15 colon (10 µM unless noted); -17.3% (active) with HT29 colon (10 µM unless noted). The growth is 62.9% in the assay on SNB-75 CNS (10 µM unless noted); 23.5% in the assay on SNB-19 CNS (10 µM unless noted); -64.1% (active) in the assay with U251 CNS (10 µM unless noted); 48% in the assay with PC-3 prostate (10 µM unless noted); 93% with SK-MEL-5 melanoma (10 µM unless noted); 73.2% with UACC-62 melanoma (10 µM unless noted). The growth was -29.8% (active) with LOX IMVI melanoma (10 µM unless noted) and -6.34% (active) in the assay on SK-MEL-28 melanoma (10 µM unless noted).

Turning to `CC/C(=C(\c1ccc(O)cc1)c1ccc(OCCN(C)C(=O)COCCNC(=O)Cc2ccc3c(c2)CN([C@@H]2CCC(=O)NC2=O)C3=O)cc1)c1ccccc1`, the growth in the assay with DU-145 prostate (1 µM) is 103%; in the assay on DU-145 prostate (10 µM), 104%; in the assay with MALME-3M melanoma (1 µM) it was 24.7%; in the assay on MALME-3M melanoma (10 µM), -13.3% (active); in the assay with MDA-MB-231 breast (1 µM) it was -5.08% (active); in the assay with MDA-MB-231 breast (10 µM) it was -26.3% (active). Also, the growth is 100% in the assay with RXF 393 renal (1 µM); 99.4% in the assay with RXF 393 renal (10 µM); 77% in the assay with SF-268 CNS (1 µM); 51.8% in the assay with SF-268 CNS (10 µM); 103% in the assay on SF-295 CNS (1 µM); 81.9% in the assay on SF-295 CNS (10 µM). Besides, the growth is 78.3% in the assay on SF-539 CNS (1 µM); 55.1% in the assay on SF-539 CNS (10 µM); 96.4% with UACC-257 melanoma (1 µM); 95.4% in the assay on UACC-257 melanoma (10 µM); 82.1% with M14 melanoma (1 µM); 68.9% in the assay with M14 melanoma (10 µM). Further, the growth is 110% in the assay on HCT-15 colon (1 µM); 99.5% in the assay on HCT-15 colon (10 µM); 110% with HT29 colon (1 µM); 80.1% in the assay with HT29 colon (10 µM); 44.9% in the assay on SNB-75 CNS (1 µM); 4.63% (active) with SNB-75 CNS (10 µM). The growth was 64.8% in the assay on SNB-19 CNS (1 µM); 49.8% in the assay on SNB-19 CNS (10 µM); 97.4% in the assay on U251 CNS (1 µM); 80% in the assay on U251 CNS (10 µM); 26.7% in the assay on PC-3 prostate (1 µM); 18.7% in the assay with PC-3 prostate (10 µM). Further, the growth with SK-MEL-5 melanoma (1 µM) is 83.7%; in the assay on SK-MEL-5 melanoma (10 µM), 31.8%; with UACC-62 melanoma (1 µM), 93.4%; with UACC-62 melanoma (10 µM), 77.8%; in the assay with LOX IMVI melanoma (1 µM), 101%; with LOX IMVI melanoma (10 µM), 90.4%. Moreover, the results for the growth with SK-MEL-28 melanoma (1 µM) and in the assay on SK-MEL-28 melanoma (10 µM) were 90.4% and 57%, respectively.

As to `O=C(CSc1nc2ccccc2c(=O)[nH]1)NNC(=O)c1ccccc1Cl`, the growth in the assay with DU-145 prostate (10 µM unless noted) is 110%; in the assay with K-562 leukemia it was 103%; in the assay with MALME-3M melanoma (10 µM unless noted), 105%; in the assay on MDA-MB-231 breast (10 µM unless noted) it was 99.8%; with RXF 393 renal (10 µM unless noted), 117%; in the assay on SF-268 CNS (10 µM unless noted), 106%. In addition, the growth in the assay with SF-295 CNS (10 µM unless noted) was 112%; in the assay with SF-539 CNS (10 µM unless noted), 96.5%; in the assay with UACC-257 melanoma (10 µM unless noted), 95%; with M14 melanoma (10 µM unless noted), 110%; with HCT-15 colon (10 µM unless noted), 107%; with HT29 colon (10 µM unless noted), 109%. For the same molecule, the growth is 72.6% with SNB-75 CNS (10 µM unless noted); 92.4% in the assay with SNB-19 CNS (10 µM unless noted); 96.3% in the assay on U251 CNS (10 µM unless noted); 123% with PC-3 prostate (10 µM unless noted); 106% in the assay with SK-MEL-5 melanoma (10 µM unless noted); 110% in the assay on UACC-62 melanoma (10 µM unless noted). Also, the figures for the growth in the assay on LOX IMVI melanoma (10 µM unless noted) and in the assay with SK-MEL-28 melanoma (10 µM unless noted) were 102% and 148%, respectively.
